Measurements from the supplement of paper PMC12636033.
± gives the standard deviation of the averaged measurements. Over roughly 33,000 sequences, “E-score (rank enrichment, -0.5 to 0.5)” has its median near -0.0068; the highest 2% begin near 0.24. The entries come from a sample that favours the highest values as a whole.

Each sequence was assayed on muMax20 (Max(13-93) K31hArg/K57hArg, M65Nle) (assay: PBM 8-mer E-score (E-score (rank enrichment, -0.5 to 0.5)); higher = stronger preferential binding).
Description: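 Protein binding microarray (universal PBM chip covering all 10-mers in fixed probe flanks) with chemically synthesized human Max(13-93) bHLH-LZ analogs (not full-length Max) bearing noncanonical residues (hArg, Tha, Aib, Nle at 65) and aromatic Cys staples. Read-out per 8-mer (and its reverse complement): E-score (rank-based enrichment, -0.5 to 0.5) and Z-score of median probe intensity.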

Sequence | PBM 8-mer E-score
CTTGTTTA | 0.0457 ± 0.0082
AATCACCA | 0.133 ± 0.014
CAGAGCTA | -0.25 ± 0.013
GAACGGAA | -0.0438 ± 0.095
CTATAAAC | 0.144 ± 0.0027
CAAAGACA | 0.129 ± 0.0062
AAACGAGT | 0.044 ± 0.013
ACCACCGG | -0.2177 ± 0.00071
AAATACAA | 0.19 ± 0.018
CGAATTAA | 0.106 ± 0.11
CCACCGCA | -0.117 ± 0.1
GATTAAAC | 0.134 ± 0.071
CCCACGCA | -0.043 ± 0.11
GCATTTAA | 0.0477 ± 0.11
CAAGGTGG | -0.0168 ± 0.088
GGAAGTAA | 0.207 ± 0.022
CAAGATAA | 0.253 ± 0.064
CTCGCCTC | -0.157 ± 0.053
AAACATAA | 0.246 ± 0.1
GATAAAAA | 0.204 ± 0.016
ACAACGAC | 0.0368 ± 0.017
AAGGGAAG | 0.201 ± 0.074
ATCTGGTA | -0.00159 ± 0.021
AGCATGTC | 0.0591 ± 0.078
CAGTGCAG | -0.189 ± 0.011
AAATATAT | 0.2435 ± 0.0013

Sequence | PBM 8-mer E-score
GGTCCAAC | -0.234 ± 0.16
CTACCTGC | -0.0986 ± 0.014
TACGTGAA | 0.144 ± 0.01
GCATGGTA | 0.142 ± 0.082
AAATCACA | 0.203 ± 0.026
ATTTATTA | 0.132 ± 0.06
ACATATAT | 0.323 ± 0.054
GAAAAAAA | 0.255 ± 0.013
ATTATATC | 0.247 ± 0.031
AATGCGAT | 0.019 ± 0.029
CAGAACTC | -0.171 ± 0.057
GGATGGGA | 0.00739 ± 0.13
ATATATAT | 0.155 ± 0.016
CTTTCGGC | -0.149 ± 0.041
AAAAAGGC | 0.218 ± 0.093
ATTGTATC | 0.304 ± 0.027
AATAAATC | 0.0155 ± 0.081
CTAGCGAC | -0.0457 ± 0.095
CAATTTGG | 0.0732 ± 0.059
AAACTTTA | 0.2 ± 0.068
CAGACAGA | -0.0661 ± 0.06
GAGCCCTA | -0.14 ± 0.018
CTGTAAAA | 0.0545 ± 0.043
CTAAGGTA | 0.0373 ± 0.061
GCGAAGCA | 0.0453 ± 0.032
ACTCCATG | -0.0772 ± 0.0052

Sequence | PBM 8-mer E-score
ACGTGTAG | 0.19 ± 0.087
GGATAGAA | 0.123 ± 0.013
AGGCACAA | 0.00764 ± 0.053
CACCGGAG | -0.173 ± 0.083
AATGCTAA | 0.12 ± 0.033
ACACATAG | -0.0133 ± 0.049
ATGAATAG | 0.172 ± 0.08
AAGACCCT | 0.0269 ± 0.086
CGGGGGGA | -0.222 ± 0.029
CGCGGGGA | -0.0158 ± 0.054
ACATCACA | 0.221 ± 0.009
ATAAAAGG | 0.192 ± 0.058
AAAAAGCA | 0.218 ± 0.046
ACAAAAAT | 0.241 ± 0.05
ATCGCAAT | 0.0576 ± 0.054
GAAGACGA | -0.0988 ± 0.065
GTTAATAA | 0.227 ± 0.066
GTGTTCTA | 0.169 ± 0.024
GATAACGC | 0.105 ± 0.11
GTACATAA | 0.175 ± 0.0024
CATTAGTA | 0.0251 ± 0.027
CAAATACC | 0.0739 ± 0.027
AGCGTTTG | -0.169 ± 0.14
AATATTGG | 0.101 ± 0.094
ATCCTAGG | -0.193 ± 0.037
ACCTTGTA | 0.238 ± 0.077

Sequence | PBM 8-mer E-score
GGAACAAA | 0.171 ± 0.014
ACGTTATG | 0.282 ± 0.057
GGGTGGTA | -0.00184 ± 0.074
CCCGCAGC | -0.278 ± 0.086
ATTATACG | 0.0459 ± 0.063
ATTAAAAC | 0.269 ± 0.022
ATGTAGAA | 0.264 ± 0.0091
CTTGTAAA | 0.217 ± 0.015
ATGTGTCC | 0.0398 ± 0.026
CCTCCGAA | -0.0791 ± 0.039
CGATATAG | 0.044 ± 0.12
GGTCCACA | -0.0698 ± 0.11
GAACATAA | 0.123 ± 0.095
GCGGAGCA | -0.239 ± 0.06
ATACTAAC | 0.164 ± 0.066
TGATATAA | 0.211 ± 0.09
ATACAAGA | 0.0614 ± 0.015
CACATACA | 0.112 ± 0.072
CACAAAAC | 0.165 ± 0.027
GTAGTAGA | 0.0328 ± 0.058
GACAAAAA | 0.144 ± 0.007
ATAGAAGC | 0.041 ± 0.086
CATGCACA | 0.317 ± 0.082
AGGGTTTC | -0.0163 ± 0.01
AACATTGT | 0.236 ± 0.013
AACAAACA | 0.234 ± 0.022

Sequence | PBM 8-mer E-score
ATATAACG | 0.269 ± 0.044
AGAGTAAG | 0.117 ± 0.059
AACATGAA | 0.0865 ± 0.011
GTGGAAAC | 0.119 ± 0.033
ATCACATG | 0.296 ± 0.11
CATTGACC | 0.105 ± 0.047
GGGGGTGA | -0.107 ± 0.1
TATGTGAA | 0.299 ± 0.074
GTCGCGCA | -0.0658 ± 0.12
AAAATTTG | 0.12 ± 0.17
GGAAAGGA | -0.246 ± 0.099
AACTGTAG | -0.00575 ± 0.073
CAGATCTG | -0.123 ± 0.089
GTATTATA | 0.256 ± 0.063
TCGATGAA | -0.0576 ± 0.025
AACGTTGA | 0.212 ± 0.038
CAACAAAA | 0.0937 ± 0.037
ACAAATAT | 0.185 ± 0.027
ATAAGGAA | 0.0142 ± 0.076
CTAAGTGC | -0.0257 ± 0.067
CTTTGAAA | 0.159 ± 0.0086
ATACTAAA | 0.242 ± 0.038
ACAGGTGA | 0.264 ± 0.062
CATTAATA | 0.188 ± 0.011
GCACAACA | 0.238 ± 0.016
CCCGAGGA | -0.233 ± 0.074

Sequence | PBM 8-mer E-score
AGCGTGAC | 0.117 ± 0.086
CAATCACC | 0.139 ± 0.013
CAAGAACA | -0.0329 ± 0.2
CCCCCGAC | -0.232 ± 0.054
AGAAACAA | 0.2614 ± 0.0014
ATATAACA | 0.262 ± 0.032
ACTCGCTA | -0.111 ± 0.17
ACATGTAG | 0.255 ± 0.05
ACTATATC | 0.273 ± 0.02
ATATGCCA | 0.242 ± 0.062
GCATATGA | 0.186 ± 0.04
TACGTGCA | 0.155 ± 0.0056
AATATTTA | 0.287 ± 0.011
CACGTGAA | 0.368 ± 0.099
ATCCATAC | 0.15 ± 0.062
CAGTTGTC | -0.0724 ± 0.03
GATATTAA | 0.134 ± 0.028
CCTGAAAG | 0.0218 ± 0.0043
AAATTATA | 0.173 ± 0.054
ACAAATCA | 0.237 ± 0.12
AATAACCA | 0.076 ± 0.0086
CACGTGGC | 0.442 ± 0.068
GCTGTATA | 0.192 ± 0.026
ACTGAATA | 0.0784 ± 0.014
GAACAATA | 0.0766 ± 0.03
ATAAGGAC | 0.0929 ± 0.069

Sequence | PBM 8-mer E-score
GGTGTGTA | 0.159 ± 0.11
GTACTCCA | -0.0757 ± 0.025
CAAGCTCG | -0.109 ± 0.086
CCGCGACA | -0.0992 ± 0.1
AGCTCGTG | 0.0196 ± 0.019
TATTATAA | 0.28 ± 0.079
AATGGTAA | 0.27 ± 0.071
ATAATCGG | 0.137 ± 0.011
ACTATAGA | 0.117 ± 0.049
CGTCTGGA | -0.178 ± 0.11
AAAACATG | 0.279 ± 0.027
CCCGTCTC | -0.0114 ± 0.0032
GGAAAAAA | 0.136 ± 0.12
CCTCCCTA | -0.153 ± 0.075
CCGGACAC | -0.238 ± 0.079
ATCGTAAG | 0.00053 ± 0.19
ACATGTCG | 0.189 ± 0.086
CCATGTAG | 0.0489 ± 0.046
AACATGTT | 0.22 ± 0.04
GCATAAGA | 0.107 ± 0.021
AACCCGGA | -0.327 ± 0.033
ATTGTGGA | 0.0503 ± 0.16
AGTCGACT | 0.176 ± 0.13
AAAAACGT | 0.249 ± 0.0044
GGGTTCCA | -0.11 ± 0.023
AGCCTGCA | 0.0231 ± 0.12

Sequence | PBM 8-mer E-score
GAATATTA | 0.137 ± 0.083
ACGTGAAA | 0.249 ± 0.083
CTAAAGTA | 0.00517 ± 0.053
CATAGCAC | 0.258 ± 0.0042
GATATACA | 0.0962 ± 0.0042
CGGTCGGC | -0.2874 ± 0.0021
TCTCCGAA | -0.233 ± 0.047
GCGGCTGA | -0.177 ± 0.019
ATCTTGAA | 0.0915 ± 0.096
ATAATTAC | 0.22 ± 0.074
AACCTGAA | 0.0509 ± 0.081
AAGACACG | 0.293 ± 0.005
AGCACGCG | 0.238 ± 0.13
CTTTTCAC | 0.311 ± 0.078
CAAAAACC | 0.237 ± 0.016
CATGACAA | 0.2087 ± 0.00054
TACACATA | 0.245 ± 0.037
CCATGTGC | 0.265 ± 0.12
ACAATCAA | 0.0227 ± 0.021
TGCGAACA | 0.109 ± 0.11
ACAATACA | 0.191 ± 0.02
CAAACCTA | 0.125 ± 0.027
CGGGGCGA | -0.112 ± 0.037
GATAATAA | 0.164 ± 0.034
TATTAAAA | 0.226 ± 0.062
ATATATGG | 0.258 ± 0.028

Sequence | PBM 8-mer E-score
ACATGTAA | 0.249 ± 0.034
AACAAGTC | 0.141 ± 0.024
ACCGCTTA | -0.0621 ± 0.13
ACACGCGA | 0.15 ± 0.0033
AATATAAG | 0.207 ± 0.045
TACGTAGA | 0.0117 ± 0.044
CATATATC | 0.171 ± 0.05
CGAGCCGA | -0.153 ± 0.036
CAACTATA | 0.108 ± 0.0066
AGGGGGCA | -0.0171 ± 0.019
GTATAAAA | 0.288 ± 0.072
TAATCTGA | -0.0143 ± 0.051
GACGTAAC | 0.0633 ± 0.061
CTTAGTAA | 0.0409 ± 0.1
ACGTGTAC | 0.233 ± 0.056
AAACGTGG | 0.201 ± 0.0053
CCGTGGAG | -0.131 ± 0.092
ATATATTC | 0.201 ± 0.041
ACATAATA | 0.294 ± 0.053
